# Experimental data taken from PubChem BioAssay.
# The source made the active and inactive calls. Cut-off read from the data, not from the text of the source, unless noted: active = inhibition above about 80%; inactive = the rest.
# Experiments:
# [1] = growth inhibition, single agent or in combination, cell-based, chromothripsis tumors, cisplatin or BGB combos (AID 1671449); conditions: LFS_MB_P medulloblastoma cells;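 note: cells exposed for 96 hours; 0% = vehicle DMSO and 100% = killing by high DMSO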
# [2] = growth inhibition, single agent and combos, cell-based, chromothripsis tumors, cisplatin or BGB combos (AID 1671450); conditions: HDN33 neuroblastoma cells, stronger effect = higher value;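 note: cells exposed to compound for four days; 0% = vehicle DMSO and 100% = cell killing by high DMSO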
# [3] = growth inhibition, single agents and combos, ICB984, cell-based, cisplatin or BGB combos, synergistic combos for chromothripsis tumors (AID 1671451; call rule not given here;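 note: cells exposed for 96 hours before readout; 0% = vehicle DMSO and 100% = killing by high DMSO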); conditions: ICB984 medulloblastoma cells, drug combinations, stronger effect = higher value
# [4] = growth inhibition, single agents and combos, LFS_MB_1R, cell-based, cisplatin or BGB combos, synergistic combos for chromothripsis tumors (AID 1671452); conditions: LFS_MB_1R medulloblastoma cells, stronger effect = higher value;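 note: cells exposed for 96 hours before readout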
# [5] = growth inhibition, single agents and combos, HTB85, cell-based, BGB or cisplatin IC20 combos, synergistic combos for chromothripsis tumors (AID 1671453); conditions: HTB85 osteosarcoma cells, drug combinations, stronger effect = higher value;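 note: cells exposed for 96 hours before readout; 0% = vehicle DMSO and 100% = high DMSO killing control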
# [6] = growth inhibition, single agents and combos, CRL2098, cell-based, BGB or cisplatin IC20 combos, synergistic combos for chromothripsis tumors (AID 1671454); conditions: CRL2098 osteosarcoma cells, drug combinations, stronger effect = higher value;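 note: cells exposed for 96 h before readout; 0% = vehicle DMSO and 100% = killing by high DMSO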
# [7] = growth inhibition, single agents and combos, HD-MB03, cell-based, BGB or cisplatin IC20 combos, synergistic combos for chromothripsis tumors (AID 1671455; in the data active = inhibition above about 83%;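 note: 0% = vehicle DMSO and 100% = high DMSO as cytotoxic control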); conditions: HD-MB03 medulloblastoma cells, stronger effect = higher value
# [8] = growth inhibition, single agents and combos, UWB1.289, cell-based, BGB or cisplatin combos, synergistic combos for chromothripsis tumors (AID 1671456); conditions: UWB1.289 ovarian carcinoma cells, stronger effect = higher value;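 note: cells exposed to compound for four days; 0% = vehicle DMSO and 100% = killing by high DMSO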
# [9] = growth inhibition, single agents and combos, LFS_MB_2R, cell-based, cisplatin combos, synergistic combos for chromothripsis tumors (AID 1671457); conditions: LFS_MB_2R medulloblastoma cells, stronger effect = higher value;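 note: cells exposed to compound for four days before readout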
# [10] = growth inhibition, MDA-MB-436, cell-based, BGB or cisplatin combos, synergistic combos for chromothripsis tumors (AID 1671458; call rule not given here;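 note: cells exposed for 96 hours; 0% = vehicle DMSO and 100% = killing by high DMSO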); conditions: MDA-MB-436 breast carcinoma growth inhibition, drug combinations, stronger effect = higher value
# [11] = UWB1.289_BRCA1 ovarian cancer growth, cell-based, BGB or cisplatin combinations (AID 1671459); conditions: UWB1.289 BRCA1 ovarian carcinoma, drug combinations, stronger effect = higher value
# [12] = drug combination toxicity in non-malignant astrocytes – cell-based, BGB or cisplatin IC20 combos, cytotoxicity control for chromothriptic childhood tumor combination screen (AID 1671460); conditions: Human astrocytes, viability inhibition, drug combinations, at 0.5 µM, stronger effect = higher value;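 note: cells exposed to compounds for 96 hours before viability readout; 0% = vehicle and 100% = killing control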
# [13] = BT084 cell growth, single and combined drugs, ICGC_MB145, cisplatin and BGB IC40 combos (AID 1671461); conditions: BT084 medulloblastoma cells, drug combinations, stronger effect = higher value;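 note: cells exposed to drugs for 96 hours; 0% = vehicle DMSO and 100% = high DMSO full killing control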
# [14] = RCMB18 cell growth, single agent and combined, cisplatin and BGB IC40 combos (AID 1671462); conditions: RCMB18 medulloblastoma cells, stronger effect = higher value;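 note: cells exposed to compound for four days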
# [15] = CRL1545 cell growth, single agent and combined, cisplatin and BGB IC20 combos (AID 1671464); conditions: CRL1545 osteosarcoma cells, stronger effect = higher value;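 note: cells exposed to compound for 96 hours before readout; 0% = vehicle DMSO and 100% = high DMSO killing control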
# [16] = at 0.5 µM, stronger effect = higher value
# [17] = measured here: combination with BGB IC20, at 0.005 µM
# [18] = measured here: combination with BGB IC40, at 0.005 µM
# [19] = measured here: combination with BGB IC40, at 0.05 µM
# [20] = measured here: combination with cisplatin, at 0.5 µM, stronger effect = higher value
# [21] = measured here: combination with cisplatin, at 5 µM, stronger effect = higher value
# [22] = measured here: with BGB IC20 combination, at 0.5 µM
# [23] = measured here: with cisplatin IC20 combination, at 0.5 µM
# [24] = measured here: 5 uM single agent, at 5 µM
# [25] = measured here: combination with cisplatin, at 0.5 µM
# [26] = measured here: combination with cisplatin, at 5 µM
# [27] = measured here: with BGB IC20, at 0.5 µM
# [28] = measured here: with BGB IC20, at 5 µM
# [29] = measured here: with cisplatin IC20, at 0.5 µM
# [30] = measured here: with cisplatin IC20, at 5 µM
# [31] = measured here: combination with BGB at IC20, at 0.5 µM
# [32] = measured here: combination with cisplatin at IC20, at 0.5 µM
# [33] = measured here: combo with BGB at IC20, at 0.5 µM
# [34] = measured here: combo with cisplatin at IC20, at 0.5 µM
# [35] = measured here: inhibition with BGB combination, at 0.05 µM
# [36] = measured here: inhibition with cisplatin combination, at 0.05 µM
# [37] = measured here: BGB combination, at 0.5 µM
# [38] = measured here: BGB combination, at 5 µM
# [39] = measured here: cisplatin combination, at 0.5 µM
# [40] = measured here: cisplatin combination, at 5 µM
# [41] = BGB combination, concentration series, at 5 µM
# [42] = cisplatin combination, concentration series, at 5 µM
# [43] = measured here: combo with BGB IC20
# [44] = measured here: combo with cisplatin IC20
# [45] = cisplatin combination, at 0.5 µM
# [46] = measured here: BGB IC40 combination 0.05 uM, at 0.05 µM
# [47] = measured here: BGB IC40 combination, at 0.05 µM
smiles,measurement,setting,value
COc1nc(N)nc2c1ncn2[C@@H]1O[C@H](CO)[C@@H](O)[C@H]1O,inhibition,[1]; [16],4.72% (inactive)
same,inhibition,[1]; [17],15.5%
same,inhibition,[1]; [18],9.31%
same,inhibition,[1]; [19],-38.6%
same,inhibition,[1]; [20],58.9%
same,inhibition,[1]; [21],5.54%
same,inhibition,"[2]; BGB combo, at 5 µM",-39.7%
same,inhibition,[2]; at 0.5 µM,-10.9% (inactive)
same,inhibition,"[2]; cisplatin combo, at 5 µM",-30.3%
same,inhibition,[2]; [22],-0.293%
same,inhibition,[2]; [23],-13.5%
same,inhibition,"[2]; single agent, at 5 µM",-2.81%
same,inhibition,"[3]; BGB IC20 combo, at 0.005 µM",-28.6%
same,inhibition,"[3]; BGB IC40 combo, at 0.005 µM",-6.48%
same,inhibition,"[3]; BGB IC40 combo, at 0.05 µM",-21%
same,inhibition,[3]; at 0.5 µM,-21.1% (inactive)
same,inhibition,"[3]; cisplatin combo, at 0.05 µM",-25.3%
same,inhibition,"[3]; cisplatin combo, at 0.5 µM",-22.6%
same,inhibition,"[3]; cisplatin combo, at 5 µM",-28.5%
same,inhibition,[3]; [24],-19.6%
same,inhibition,[4]; at 0.5 µM,-13.7% (inactive)
same,inhibition,[4]; [19],-35.3%
same,inhibition,[4]; [25],-34.3%
same,inhibition,[4]; [26],-13.1%
same,inhibition,[5]; at 0.5 µM,-19.2% (inactive)
same,inhibition,[5]; [27],-19.6%
same,inhibition,[5]; [28],-25.8%
same,inhibition,[5]; [29],-42.1%
same,inhibition,[5]; [30],-37.2%
same,inhibition,"[5]; single agent, at 5 µM",-10.5%
same,inhibition,[6]; at 0.5 µM,-31.4% (inactive)
same,inhibition,[6]; [31],-18.4%
same,inhibition,[6]; [32],-84.8%
same,inhibition,[7]; at 0.5 µM,-9.1% (inactive)
same,inhibition,[7]; [33],-11%
same,inhibition,[7]; [34],-9.78%
same,inhibition,[8]; at 0.5 µM,-10.1% (inactive)
same,inhibition,[8]; [35],-8.96%
same,inhibition,[8]; [36],-25.3%
same,inhibition,[9]; at 0.5 µM,-9.84% (inactive)
same,inhibition,[9]; [25],-1.3%
same,inhibition,[9]; [26],9.04%
same,inhibition,[10]; at 0.5 µM,-1.85% (inactive)
same,inhibition,[10]; [37],1.63%
same,inhibition,[10]; [38],-10.7%
same,inhibition,[10]; [39],-1.11%
same,inhibition,[10]; [40],-9.18%
same,inhibition,[11]; [41],-2.42%
same,inhibition,[11]; at 0.5 µM,-5.52% (inactive)
same,inhibition,[11]; [42],1.78%
same,inhibition,[12],-6.61% (inactive)
same,inhibition,[12]; [43],-1.7%
same,inhibition,[12]; [44],-14.9%
same,inhibition,[13]; at 0.5 µM,7.93% (inactive)
same,inhibition,[13]; [45],-30.4%
same,inhibition,"[13]; cisplatin combination, at 5 µM",16.2%
same,inhibition,[13]; [46],42.2%
same,inhibition,"[13]; single agent, at 5 µM",-18%
same,inhibition,[14]; at 0.5 µM,-13.9% (inactive)
same,inhibition,"[14]; cisplatin combo, at 5 µM",-23.5%
same,inhibition,[14]; [47],-4.14%
same,inhibition,[14]; [25],-19%
same,inhibition,"[14]; single agent, at 5 µM",15.2%
same,inhibition,[15]; at 0.5 µM,-24.6% (inactive)
same,inhibition,[15]; [22],-20.2%
same,inhibition,[15]; [23],-28.8%
same,inhibition,"[15]; single agent, at 0.05 µM",-9.67%
same,inhibition,"[15]; single agent, at 5 µM",-66.7%
Nc1ccccc1NC(=O)c1cnccn1,inhibition,[1]; [16],-12.4% (inactive)
same,inhibition,[1]; [17],-41.6%
same,inhibition,[1]; [18],85.5%
same,inhibition,[1]; [19],-7.35%
same,inhibition,[1]; [20],-18.9%
same,inhibition,[1]; [21],-28.5%
same,inhibition,"[2]; BGB combo, at 5 µM",-12.4%
same,inhibition,[2]; at 0.5 µM,-14.6% (inactive)
same,inhibition,"[2]; cisplatin combo, at 5 µM",6.5%
same,inhibition,[2]; [22],-34.1%
same,inhibition,[2]; [23],5.82%
same,inhibition,"[2]; single agent, at 5 µM",1.32%
same,inhibition,"[3]; BGB IC20 combo, at 0.005 µM",-16.9%
same,inhibition,"[3]; BGB IC40 combo, at 0.005 µM",-7.68%
same,inhibition,"[3]; BGB IC40 combo, at 0.05 µM",-8.97%
same,inhibition,[3]; at 0.5 µM,-30.1% (inactive)
same,inhibition,"[3]; cisplatin combo, at 0.05 µM",-14.5%
same,inhibition,"[3]; cisplatin combo, at 0.5 µM",-45.8%
same,inhibition,"[3]; cisplatin combo, at 5 µM",-16.9%
same,inhibition,[3]; [24],-10%
same,inhibition,[4]; at 0.5 µM,-27.6% (inactive)
same,inhibition,[4]; [19],-29.7%
same,inhibition,[4]; [25],-55.5%
same,inhibition,[4]; [26],-22%
same,inhibition,[5]; at 0.5 µM,-12.2% (inactive)
same,inhibition,[5]; [27],-6.35%
same,inhibition,[5]; [28],4.3%
same,inhibition,[5]; [29],-15.5%
same,inhibition,[5]; [30],27.4%
same,inhibition,"[5]; single agent, at 5 µM",-13.3%
same,inhibition,[6]; at 0.5 µM,-55.8% (inactive)
same,inhibition,[6]; [31],-72.3%
same,inhibition,[6]; [32],-47%
same,inhibition,[7]; at 0.5 µM,-6.67% (inactive)
same,inhibition,[7]; [33],-7.96%
same,inhibition,[7]; [34],-6.22%
same,inhibition,[8]; at 0.5 µM,12.9% (inactive)
same,inhibition,[8]; [35],-30.1%
same,inhibition,[8]; [36],-23.2%
same,inhibition,[9]; at 0.5 µM,-19.8% (inactive)
same,inhibition,[9]; [25],-6.3%
same,inhibition,[9]; [26],1.58%
same,inhibition,[10]; at 0.5 µM,-6.35% (inactive)
same,inhibition,[10]; [37],-5.5%
same,inhibition,[10]; [38],-1.92%
same,inhibition,[10]; [39],-13.4%
same,inhibition,[10]; [40],-2.01%
same,inhibition,[11]; [41],22.6%
same,inhibition,[11]; at 0.5 µM,-5.39% (inactive)
same,inhibition,[11]; [42],17%
same,inhibition,[12],3.77% (inactive)
same,inhibition,[12]; [43],3.42%
same,inhibition,[12]; [44],8.86%
same,inhibition,[13]; at 0.5 µM,-7.12% (inactive)
same,inhibition,[13]; [45],-9.24%
same,inhibition,"[13]; cisplatin combination, at 5 µM",-35.5%
same,inhibition,[13]; [46],-29.6%
same,inhibition,"[13]; single agent, at 5 µM",14.3%
same,inhibition,[14]; at 0.5 µM,-13.8% (inactive)
same,inhibition,"[14]; cisplatin combo, at 5 µM",35.4%
same,inhibition,[14]; [47],-24.6%
same,inhibition,[14]; [25],-43.9%
same,inhibition,"[14]; single agent, at 5 µM",21.9%
same,inhibition,[15]; at 0.5 µM,19.6% (inactive)
same,inhibition,[15]; [22],-5.57%
same,inhibition,[15]; [23],31.1%
same,inhibition,"[15]; single agent, at 0.05 µM",-21.9%
same,inhibition,"[15]; single agent, at 5 µM",32.9%
